Laboratory results from PubChem BioAssay AID1159506 (National Center for Advancing Translational Sciences (NCATS), 2015).
In all, about 59,000 sequences were measured (the read-out: median about -0.00055, lowest 2% from about -2 on). The full list was thinned out, with the lowest values kept by preference.

Test: Identification of proteins required for the processing of the EWS-FLI1 nascent transcript;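 also: robust z of luciferase light less the median z of siRNAs with the same seed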
Conditions: TC32 Ewing sarcoma NR0B1-luc vs CMV-luc (EWS-FLI1 target promoter against control promoter), 48 h; screened at 20 nM (by protocol)
Procedure: Ewing sarcoma (ES) cells depend on the EWS-FLI1 fusion transcription factor for cell survival. Using an assay of EWS-FLI1 activity and genome-wide siRNA screening we have identified proteins required for the processing of the EWS-FLI1 nascent transcript. Parallel genome-wide siRNA-mediated RNAi screens were conducted in Ewing sarcoma TC32 cell lines expressing a luciferase (luc) reporter protein driven by either the promoter of the EWS-FLI1 target gene NR0B1 (TC32-NR0B1-luc) or the CMV promoter (TC32-CMV-luc). Luciferase activity was assessed 48 hours post siRNA-transfection.
Twenty microl of serum-free media containing Lipofectamine RNAiMax (0.05 microl) was added to wells containing siRNA (0.8 pmol). Lipid and siRNA were allowed to complex for 45 min at ambient temperature before addition of 600 cells in RPMI-1640, 20% FBS to yield final transfection mixtures containing 20 nM siRNA in RPMI-1640, 10% FBS. Luciferase expression was measured using OneGlo (Promega, Madison, WI). The genome-wide screening campaign was conducted using Ambion's human genome library version 4.1 (Ambion, Austin TX). This library targets approximately 21000 human genes, three siRNAs per gene. Each siRNA is arrayed in an individual well of a 384-well plate. Parallel transfections were conducted in TC32-NR0B1-luc and TC32-CMV-luc cell lines and luciferase expression (OneGlo, Promega) was assayed 48 h later on a PerkinElmer Envision 2104 Multilabel plate reader (PerkinElmer, Waltham, MA). Qiagen's AllStars Negative control was incorporated on all screening plates for normalization (16 wells per plate). Qiagen, Germantown, MDsiGL4 was incorporated as a positive transfection control (16 wells per plate) on all plates. […] The raw luciferase data for the NR0B1- and CMV-luc screens were normalized and z-score-MAD transformed using standard methods (Chung et al., 2008). The miRNA-like seed sequence of every siRNA was determined and the median z-score for all siRNA sequences with the same seed sequence was calculated. This z-score was subtracted from the z-score associated with each siRNA with that seed sequence to generate a seed-adjusted z-score value (Z) that was used when the results for the three siRNAs corresponding to each gene were compared (Marine et al., 2012)

Sequence | seed-corrected z-score
AAACCUUCCGGUUUAGAUG against KCNH5 | -0.00192
UCUGUAGUCAGUUUGGUUG against LDB1 | -0.7
UCCAUAUCCCAUGACAUGC against SLC17A6 | -0.139
AAUGCUCUCAGUUGAGAUG against C19orf44 | -0.0313
AAUUCUUCAAAACUAACUU against S100G | 0.467
AACAGUUUCUGCAUUCUUC against PARG | -0.336
UAUAUGUCUCGCAUUUGCC against TRE17 | -1.17
UUUUCAUUUACGGAACCCG against SMOC2 | 0.202
UACACUAGCAGUGACCAUG against MBOAT1 | 0.0459
ACAUCUAUCACAUCUAAGG against ZC3H13 | 0.428
UUAGGAACUCGAACGACGU against GTF2F1 | 0.889
UCAAACACCAGGGUGAGGG against CDK18 | -0.15
UUCGGGUUGUUCUUUUUCC against TCHP | 0.00716
UGAUUAGUCACCAAAGUCC against ATF7IP | -1.24
UAGGAUGGAACAUCAAUCU against WASH5P | -2.88
UCUCCGAUGAGAGCUUUGG against GNS | -0.354
AGCUGGAUCAUUUCUACAG against PKDCC | -2.45
AUUGGUAGAACAAAGUUCC against PRELID3A | 0.478
AAACGGAGUCGUAGGAUCC against BMP15 | -0.603
UUGAUCACCUCAGAGGCCG against USE1 | -1.2
UAAGGUGUGAACUAUAAGG against ZNF267 | -0.0939
UGAACAGUCGCCGCUCUCU against ZNF418 | 0.482
UCAGGAUCCAGACAGUUGC against TP53AIP1 | 0.541

Sequence | seed-corrected z-score
UUGCUUUCCACAACGAGAU against CHL1-AS2 | -0.29
AGAUUUAUAAUAAUCCCAC against C11orf72 | 0.747
AAUGAAAUAGUGCUGUUUG against KCTD1 | 0.318
UAGAGUUUCGGUUUAAAUG against RBBP5 | 0.215
AAAGUCCCAAGUGCUAAGA against FAM180B | 2.95
UGCUUGACAACUGGCCACC against RPL18AP4 | -0.411
UUCUGCUUCAUGUUGAGCC against RECQL4 | -0.111
CUUUCAGCGUGGCUGUUCC against C6orf132 | -4.94
AAGGCAACAGUGUCCCAUG against SMIM22 | -1.28
UUCAGGGCAUUUAAAGGGC against ZNF629 | -0.898
UACUUGUGAUCAUCUAGAC against PSMD1 | -2.21
UAGGCGACGCCCUUUUUCU against H3.X | -0.0707
UCAAUGAGAGUGCACAUCC against COPA | -3.73
UGAAGGUUCAGAGUGCAAC against ISG20L2 | -0.949
UUUGAUUCCAUGUAGCUGU against MTCP1 | 0.871
ACAAUGGCAUCUUGUGGGC against CORT | 0.108
UAAUUGAACUGAUCCAGUC against WDR12 | -0.242
UUCCUCUUCACCACGGUGU against CNNM3 | -0.123
UCAGGGCACAGCUAUAAGG against CPAMD8 | 0.0569
UUGACUACGAUGAGCUUGC against ETV3L | 1.16
UAUUCUUCAUUGGUAUCCC against TMEM27 | -0.429
UGUCGUCAAAGUAUAAUCG against ETV5 | -2.12
UCUUCUUUAGUCUUCCUGC against STMND1 | -1.04

Sequence | seed-corrected z-score
UGCAGUAGAAUUUACACGC against RB1 | -2.42
AAGGAUAUGAAGGUAAUUC against ZNF518A | -0.0667
AGUUGUAGAAGAACGAAUC against PSMD2 | -3.28
UUUGCAUUCAUAAAGAAUU against ING3 | -0.246
GAUGUAGAAGCCAUAGUUC against NIPAL4 | 0.499
UCUCGUUCCACCAGAUCCG against OGFR | 2.21
UUUCGAGUUUCAAUGCUCC against SEC31A | 0.675
UUCUGAAUCAAAGUUGUUC against CBLN1 | 0.758
UGAAGUCGUAGAUCUCACG against PTDSS2 | -2.62
ACUGUUCCCAACAAGGUCC against UBXN4 | 1.66
UUGGUGAAUAGUCUCUUUC against RPS2P45 | -0.275
UCUGGUUCAGCAUGAGCUG against SYT8 | -2.2
UAUCGGAAAGAUAGCCUGG against PTPN3 | 0.486
UUUUUGAACAUGGUAACAG against RPL31P7 | 1.16
AUAGUAACGAUCAACUCCA against NDUFA1 | 0.512
AAGGGUAUCUGAGUCCUUG against RC3H2 | -0.0262
UAAGUAGGCACAACACUCA against DEXI | 0.701
UAACAUCUUCGAACUGCGG against MAU2 | -1.35
UUCAGCAUCUUUGUCGACC against RTFDC1 | -0.168
AAUUUAUUCCAAACUUGUC against ME3 | -2.03
UUUGGAGCUACCACCCGAC against MRPL27 | 0.314
UUCGUAGUGGAGUGAAUCC against DHH | -0.195
AUCGGCAUUAAGAAUGUAG against EIF3L | -0.237

Sequence | seed-corrected z-score
UUGCAUUUUAUCACAGUAG against LY96 | -0.122
ACACUGUAAAGCUCGGUGC against LARP1 | 0.106
UUAGAUACGACAUAAGCAG against PGAP1 | 0.122
AUCGUCAUAUCUACCAUUG against USP34 | -1.15
UUCUUUAAGUCAAAGUUUC against FEZF2 | -1.32
UUUGUGAUCUUGGUGAGGU against SHBG | -0.0288
UUUGCAGUCGCAAUAGUCA against PRKCSH | -0.0915
AUUUCCUUGAUUGUCAUCC against SERPINB7 | -2.22
ACUCUUAUCAGGCACAUCC against IMPAD1 | -0.93
UCUUCGUUGACCACACCAC against KCNIP1 | 0.284
UGAAAGCGCAGAUCUGUCU against HIST1H3G | -0.148
AUUACUUCGAGACUUGCUG against LCLAT1 | -0.482
ACAGGUGCAUUGGACUUGG against KCTD15 | -3.06
UACGAGUCACGGGAAAUAC against TAF5 | 0.238
UCUGGAAUUUGGGUUGAUG against C1orf105 | -0.114
AACGAAACAAACUUGGUCC against NGEF | 0.943
UUUGUUGUCUGGUUGGAGC against ZDHHC14 | -0.328
AAGUCUUCAAGAUCUAUUC against FGL2 | 0.334
AUAGGUGAGACGGAGGCUC against VASN | 0.00423
UGGGUGAUAAGAAAAACAG against CD40LG | -0.837
UGAGGGUUGAGUGUAAGUC against FUK | -0.673
UACUCGAAGAUUUCCGUCC against SEC16B | -0.242
AAUGGAUGCAGUGUCAAGC against PAK1IP1 | 1.75

Sequence | seed-corrected z-score
UACUUUGCGACCAUUUAGG against PABPC3 | -1.3
UUCCAGUAUGCUGAUUUCC against SLC8B1 | -2.95
UUGGUAUCAUCUUCUGUAG against PLXDC2 | -0.075
AAAGUGUCUAGCCCUAUGG against MESP1 | 0.768
AAAGAAGGAAUUGAGAUUC against RAPGEF3 | 0.508
UUUGUUGGGAUGUUGGGUG against SPATA12 | -2.1
UCCGCGUAUAAAUAGGUGC against RSPH1 | -0.487
UGAGAGUUGAGCCUUAUCA against OR8B8 | -2.36
UCCAUAGCAGGAUUAUUGC against ACSL4 | -4.37
UUAGGCUCUUUGUAUGUCC against ELOVL4 | 0.198
UAACAUACACUAGAUCGCC against FOLH1 | -3.06
UCUUCUUCACGAGUUGAGG against GPRC5A | -0.133
AUGCGAACCUCAUAGGUGG against SNX12 | -0.364
UUCGUGGUCUUGCAGAAGC against LY6D | -0.178
UUCGUUAAGCAAACACUCG against ADAMTS9 | 0.367
GAUGCUACGAUACCAGCCA against LYPLA2P2 | 1.26
UCUGCUUUCUGUACCCGAC against GATA3-AS1 | -2.32
UAUUGAAUGAUGUGGAGUC against PTCD2 | 0.667
AAAGCGAGUUUUCUCAUCC against COPA | -4.21
UUACACUCAAGAAGAUUUC against GPR141 | -0.389
AAGCCUCACAGUACUGCGC against NSMCE3 | -2.76
UUAGAAUCGACCGGCAUUC against KIT | 0.106
UAUCUAAAGAGACCCUGUC against YPEL1 | 1.06

Sequence | seed-corrected z-score
UCUUGUUCCACCACGUCUC against GRID2 | 0.102
UACGUAAGAAAUAGGAACG against OR6C76 | -2.11
UCUUAUCCAAGGGACCAGC against MED1 | -0.541
UUACUGGAGACCAAUCUUC against FDFT1 | -1.01
ACAUAUAUAAGAAUAUCGG against ARL3 | -0.177
UAGCGAAUCUGUAAGCUGC against MLLT10 | -0.471
AAACUUGUACACGUUCUUG against RPN2 | 1.31
UACGUCAAACGGAACUUCC against LRPPRC | -0.194
UGUCGUACCAGUCGGACCA against TAC1 | -2.02
UCAGCAACAACGGAUAUCG against PLEKHG7 | -0.178
AUUGUGAUGAACCUCGUCC against ARHGAP40 | -0.617
ACUAGAACAAUCUGCAUCC against ZBTB1 | 0.122
UAUUCGAGCGCAGUGCUGG against C10orf67 | -0.133
AAUGCUAUUACGGUUGAUG against FBXL6 | -0.269
UGACGGAUCAGUCUUAGCC against ATP5O | -0.31
UAGAUGUGCAUGUAGGUGA against ADO | 0.279
UUACUGUCCAGAGCACUGA against SMARCD3 | -0.925
AAUGGUCUUGUGAAUGGUC against LSM12 | -2.08
